The text below walks through data of PubChem BioAssay.

The nature of assay [1]: liver-stage malaria parasite load reduction – cell-based, known kinase inhibitor set, luminescence, hepatoma host viability (AID 624392).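 Note: infected cells incubated roughly two days before readout.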 The note with it: Plasmodium liver stage in hepatoma cells, luciferase luminescence, concentration not given here; liver cell % of control: measured here: host liver cell viability; parasite % of control: stronger effect = lower value.
Assay [2] is described as follows: altered dexamethasone sensitivity, NF-kB reporter, cell-based, luciferase, IL-1B stimulus (AID 624486).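 For percent of negative control (+Dex): 100% = mean signal of vehicle control wells on the plate.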 The note with it: IL-1B + dexamethasone, luminescence; percent of negative control (+Dex): actives lie on both sides, concentration not given here; z-score: measured here: IL-1B alone, no Dex.
Assay [3] is described as follows: C. elegans survival during P. aeruginosa infection – whole organism (AID 651566).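 Note: tested at 14 µM; sign flipped so higher z means a lower ratio.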 The note with it: C. elegans killed by P. aeruginosa, survival ratio.
Assay [4] is described as follows: pro-inflammatory signaling induction in mouse macrophages – cell-based, murine, luminescence (AID 652131). The note with it: murine macrophage pro-inflammatory reporter, stronger effect = higher value.
The target in assay [5] is Cellular tumor antigen p53 (Homo sapiens) (UniProt P04637). In words: GFP-p53 level modulators in HPV16+ cells – imaging, known kinase inhibitor set, EGFP/DsRed ratio (AID 1053116).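 Note: cells exposed to compounds for 24 h at 37 °C before reading.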 The note with it: GFP-p53 stability, stronger effect = higher value; EGFP object count: measured here: GFP-p53 positive objects count.
The nature of assay [6]: inducers of IRF3 signaling, differentiated THP-1 – cell-based, PMA-stimulated THP-1, luminescence (AID 1053176). The note with it: PMA-differentiated THP-1, IRF3 reporter luminescence; stronger effect = higher value.
Assay [7] in a line: MELAS cybrid and Rieske KO viability enhancers – cell-based, MELAS cybrids, Rieske KO mouse fibroblasts, CellTiter-Glo, primary screen (AID 1508586;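 active = mean z-score across replicates of 1.96 or higher in either the MELAS or the Rieske mutant cell line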;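 note: z relative to plate mean and SD of compound and empty wells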). The note with it: low glucose. Background: Cellular ATP, detected with luciferase, serves as a proxy for viable cell number.
[8] abbreviates: MELAS cybrid survival, CellTiter-Glo 48 h, stronger effect = higher value.
Where [9] appears, read: Rieske KO mouse fibroblast survival, CellTiter-Glo 72 h.

The source made the active and inactive calls. Unless noted, the rule behind the calls is not given here.

Cellular tumor antigen p53 (Homo sapiens), sequence (P04637 whole entry, looked up): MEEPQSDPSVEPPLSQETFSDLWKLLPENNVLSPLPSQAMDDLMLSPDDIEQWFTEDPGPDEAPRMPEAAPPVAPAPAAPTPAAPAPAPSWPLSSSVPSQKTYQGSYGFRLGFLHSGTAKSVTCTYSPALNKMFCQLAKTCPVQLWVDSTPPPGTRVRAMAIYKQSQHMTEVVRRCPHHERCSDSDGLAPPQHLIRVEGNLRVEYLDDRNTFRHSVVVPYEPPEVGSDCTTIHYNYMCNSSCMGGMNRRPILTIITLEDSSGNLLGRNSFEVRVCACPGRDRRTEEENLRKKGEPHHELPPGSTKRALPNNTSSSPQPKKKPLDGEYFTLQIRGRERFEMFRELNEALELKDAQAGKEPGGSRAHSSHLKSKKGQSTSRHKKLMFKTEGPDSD

In assay [1], `CN1CCC(n2cnc(-c3ccc(F)cc3)c2-c2ccnc(N)n2)CC1` returned a liver cell % of control of 83.2%. Moreover, the parasite % of control in assay [1] is 168% (inactive). Further, in assay [2], the percent of negative control (+Dex) was 107% (inactive). Further, the z-score in assay [2] was 2.09; in assay [3], 0.34 (inactive); in assay [4], 3.77 (inactive); in assay [7] (setting [8]) it was -0.312 (inactive); in assay [7] (setting [9]), -0.31. Also, in assay [5], the EGFP object count came to 1.5. Besides, in assay [5], the EGFP/DsRed ratio was 0.024 (inactive). In assay [6], the fraction signal was -0.004 (inactive).
As to `Cc1ccc(C(=O)NC2CCC2)cc1-c1ccc(C(=O)NCC2CC2)cc1`, the liver cell % of control in assay [1] was found to be 104%. Besides, the parasite % of control in assay [1] was 116% (inactive). Besides, in assay [2], the percent of negative control (+Dex) was 98.5% (inactive). The z-score in assay [2] was 1.36; in assay [3], 0.425 (inactive); in assay [4] it was -0.285 (inactive); in assay [7] (setting [8]) it was -0.173 (inactive); in assay [7] (setting [9]), -0.404. For the same compound, the EGFP object count in assay [5] turned out to be 2. Moreover, in assay [5], the EGFP/DsRed ratio is 0.0763 (inactive). Further, the fraction signal in assay [6] was -0.002 (inactive).
The compound `CCn1c(-c2nonc2N)nc2cncc(C(=O)N3CC[C@H](N)C3)c21` returned a liver cell % of control in assay [1] of 108%. Moreover, the parasite % of control in assay [1] was 146% (inactive). The percent of negative control (+Dex) in assay [2] was 76.5% (inactive). Further, the z-score in assay [2] is -2.08; in assay [3], -0.435 (inactive); in assay [4] it was 1.55 (inactive); in assay [7] (setting [8]), -0.752 (inactive); in assay [7] (setting [9]) it was -0.175. The EGFP object count in assay [5] came out at 4. Moreover, the EGFP/DsRed ratio in assay [5] is 0.0807 (inactive). In addition, the fraction signal in assay [6] was -0.0035 (inactive).
Regarding `COC(=O)Nc1nc2ccc(Oc3ccc(NC(=O)Nc4cccc(C(=O)O)c4)cc3)cc2[nH]1`, the liver cell % of control in assay [1] amounted to 122%. Moreover, the parasite % of control in assay [1] was 180% (inactive). The percent of negative control (+Dex) in assay [2] was 118% (inactive). The z-score in assay [2] is 1.69; in assay [3] it was 0.33 (inactive); in assay [4], -0.479 (inactive); in assay [7] (setting [8]), -0.776 (inactive); in assay [7] (setting [9]), -0.262. Further, in assay [5], the EGFP object count worked out at 5.5. Moreover, the EGFP/DsRed ratio in assay [5] was 0.0528 (inactive). In assay [6], the fraction signal was -0.002 (inactive).
With `Nc1nc(-c2ccc(F)cc2)c(-c2ccc3ncccc3n2)s1`, in assay [1], the liver cell % of control is 158%. Also, in assay [1], the parasite % of control was 131% (inactive). Moreover, the percent of negative control (+Dex) in assay [2] is 85.5% (inactive). For the same compound, the z-score in assay [2] was 0.965; in assay [3], -0.035 (inactive); in assay [4] it was -0.162 (inactive); in assay [7] (setting [8]), 0.38 (inactive); in assay [7] (setting [9]) it was 0.128. Further, the EGFP object count in assay [5] was determined as 6. In addition, the EGFP/DsRed ratio in assay [5] was 0.152 (inactive). Besides, the fraction signal in assay [6] is -0.002 (inactive).
Turning to `O=C(Nc1n[nH]c2nc(-c3ccco3)c(Br)cc12)C1CC1`, in assay [1], the liver cell % of control came out at 109%. Moreover, the parasite % of control in assay [1] is 102% (inactive). The percent of negative control (+Dex) in assay [2] is 95% (inactive). Moreover, the z-score in assay [2] is 0.68; in assay [3], -0.17 (inactive); in assay [4] it was 0.441 (inactive); in assay [7] (setting [8]), -1.24 (inactive); in assay [7] (setting [9]) it was 0.037. Moreover, in assay [5], the EGFP object count was determined as 4. For the same compound, the EGFP/DsRed ratio in assay [5] is 0.447 (inactive). In assay [6], the fraction signal was -0.002 (inactive).
Take `O=S1CCN(Cc2ccc(-c3ccc4ncnc(Nc5ccc(OCc6ccccc6)c(Cl)c5)c4c3)o2)CC1`: in assay [1], the liver cell % of control came out at 98.4%. The parasite % of control in assay [1] is 108% (inactive). For the same compound, the percent of negative control (+Dex) in assay [2] is 77% (inactive). The z-score in assay [2] is -0.87; in assay [3] it was 0.67 (inactive); in assay [4], 1.11 (inactive); in assay [7] (setting [8]), 1.05 (inactive); in assay [7] (setting [9]) it was -0.081. Besides, the EGFP object count in assay [5] is 5. In assay [5], the EGFP/DsRed ratio was 0.0559 (inactive). Besides, the fraction signal in assay [6] was -0.0035 (inactive).
In turn, `CCCN1CCC(c2ccc(Nc3nc(Nc4cc(F)ccc4C(N)=O)c4cc[nH]c4n3)c(OC)c2)CC1` displayed a liver cell % of control in assay [1] of 73%. Besides, the parasite % of control in assay [1] is 355% (inactive). Besides, the percent of negative control (+Dex) in assay [2] is 72% (inactive). For the same compound, the z-score was -1.46 in assay [2]; 0.62 (inactive) in assay [3]; -0.577 (inactive) in assay [4]; -0.472 in assay [7] (setting [8]); 7.31 in assay [7] (setting [9]). For the same compound, the EGFP object count in assay [5] stood at 22.5. Further, the EGFP/DsRed ratio in assay [5] is 0.237 (inactive). For the same compound, the fraction signal in assay [6] is -0.0085 (inactive).
Take `N#Cc1c(NC(=O)CN2CCOCC2)sc2c1CCCC2`: the liver cell % of control in assay [1] came out at 105%. Also, the parasite % of control in assay [1] was 134% (inactive). Besides, in assay [2], the percent of negative control (+Dex) is 98% (inactive). Further, the z-score was -0.1 in assay [2]; 0.4 (inactive) in assay [3]; 0.254 (inactive) in assay [4]; -0.581 (inactive) in assay [7] (setting [8]); -0.17 in assay [7] (setting [9]). The EGFP object count in assay [5] came to 3.5. Besides, the EGFP/DsRed ratio in assay [5] is 0.0894 (inactive). In assay [6], the fraction signal is 0.0015 (inactive).
For the compound `CS(=O)(=O)CCNCc1ccc(-c2ccc3ncnc(Nc4ccc(OCc5cccc(F)c5)c(C(F)(F)F)c4)c3c2)o1`, the liver cell % of control in assay [1] worked out at 105%. Further, the parasite % of control in assay [1] is 99.7% (inactive). The percent of negative control (+Dex) in assay [2] was 106% (inactive). The z-score in assay [2] is 1.84; in assay [3], 0.48 (inactive); in assay [4], -0.873 (inactive); in assay [7] (setting [8]) it was -0.506 (inactive); in assay [7] (setting [9]) it was -0.463. In addition, the EGFP object count in assay [5] is 1. Also, the EGFP/DsRed ratio in assay [5] was 0.00783 (inactive). In addition, the fraction signal in assay [6] was -0.0125 (inactive).
Consider `O=C1NC(=O)C(c2ccccc2Cl)=C1Nc1cccc(O)c1`, for which the liver cell % of control in assay [1] is 91.7%. Besides, in assay [1], the parasite % of control was 148% (inactive). Further, in assay [2], the percent of negative control (+Dex) is 88% (inactive). Besides, the z-score was -0.19 in assay [2]; -0.34 (inactive) in assay [3]; 0.132 (inactive) in assay [4]; -0.289 (inactive) in assay [7] (setting [8]); -0.424 in assay [7] (setting [9]). The EGFP object count in assay [5] is 5.5. Also, the EGFP/DsRed ratio in assay [5] is 0.0989 (inactive). Further, the fraction signal in assay [6] was -0.003 (inactive).
As for `CC(=O)Nc1cccc(C#Cc2cncnc2Nc2ccc(OCc3cccc(F)c3)c(Cl)c2)c1`, the liver cell % of control in assay [1] amounted to 111%. Moreover, the parasite % of control in assay [1] was 108% (inactive). Further, the percent of negative control (+Dex) in assay [2] is 89.5% (inactive). Moreover, the z-score was -0.925 in assay [2]; 0.045 (inactive) in assay [3]; -0.803 (inactive) in assay [4]; -0.744 (inactive) in assay [7] (setting [8]); 0.00771 in assay [7] (setting [9]). For the same compound, in assay [5], the EGFP object count was 3.5. Moreover, the EGFP/DsRed ratio in assay [5] was 0.169 (inactive). In assay [6], the fraction signal was 0.0085 (inactive).
